Measured values taken from the supplement of paper PMC13380429.

Test system: Vero E6 infected with SARS-CoV-2
Assay: inhibition of SARS-CoV-2 cytopathic effect; higher = more antiviral protection, active = above 15
Conditions: 48 h

Measured: inhibition of SARS-CoV-2 cytopathic effect

N[C@@H](CCNCc1ccc(Cl)cc1)C(=O)N1CCCCC1
inactive: 1 nM 0.82% | 8.33 nM -0.55% | 100 nM -2.08% | 833.33 nM -1.49% | 10000 nM -1.28%

CS(=O)(=O)c1ccc(-c2cnc(N)c(C(=O)Nc3ccccc3)n2)cc1
inactive: 1 nM 1.3% | 8.33 nM -2.14% | 100 nM 1.58% | 833.33 nM 0.67% | 10000 nM 2.65%

CC(O)CC(=O)O (stereo not drawn) [beta-hydroxybutyrate]
inactive: 1 nM 7.02% | 8.33 nM 2.5% | 100 nM -2.77% | 833.33 nM -2.16% | 10000 nM -1.85%

NCC(CS(=O)(=O)O)c1ccc(Cl)cc1 (stereo not given) [saclofen]
inactive: 1 nM 0.43% | 8.33 nM 0.42% | 100 nM -1.16% | 833.33 nM 4.89% | 10000 nM 1.7%

CC(=O)c1c(O)cc(C)oc1=O [dehydroacetic-acid]
inactive: 1 nM 2.87% | 8.33 nM 3.44% | 100 nM 2.94% | 833.33 nM 2.97% | 10000 nM 3.07%

CNC(=O)[C@@H](NC(=O)[C@H](CC(C)C)[C@H](O)C(=O)NO)C(C)(C)C [marimastat]
inactive: 1 nM -4.07% | 8.33 nM 2.33% | 100 nM -5.18% | 833.33 nM -6.93% | 10000 nM -13.7%

COC1CCN(c2cccc(-c3cc(NC(C)=O)nc(-n4nc(C)cc4C)n3)n2)CC1
inactive: 1 nM 0.48% | 8.33 nM 2.72% | 100 nM 2.53% | 833.33 nM 1.74% | 10000 nM -0.2%

Cc1cc(=O)oc2c(C=O)c(O)ccc12
inactive: 1 nM 0.13% | 8.33 nM 2.74% | 100 nM 1.64% | 833.33 nM 2.83% | 10000 nM 6.12%

COC(=O)c1ccc2c(c1)NC(=O)/C2=C(\Nc1ccc(N(C)C(=O)CN2CCN(C)CC2)cc1)c1ccccc1 [nintedanib]
inactive: 1 nM -1.36% | 8.33 nM -3% | 100 nM -0.71% | 833.33 nM 0.19% | 10000 nM 0%

CNC(=O)c1ccc(-c2cnc3ncc(Cc4ccc5ncccc5c4)n3n2)cc1F
inactive: 1 nM 0.17% | 8.33 nM -1.02% | 100 nM -1.1% | 833.33 nM 2.22% | 10000 nM 7.85%

Nc1ccn([C@@H]2O[C@@](CO)(CCl)[C@@H](O)[C@H]2F)c(=O)n1
inactive: 1 nM 3.35% | 8.33 nM 2.02% | 100 nM -3.04% | 833.33 nM -0.34% | 10000 nM 2.59%

O=C(NCCCN1CCC2(CC1)OCc1ccccc12)[C@H]1CCCN1Cc1ccccc1
inactive: 1 nM -4.44% | 8.33 nM -4.12% | 100 nM -5.12% | 833.33 nM -1.81% | 10000 nM 0.56%

CCOC(=O)N[C@@H]1CC[C@@H]2[C@@H](C1)C[C@H]1C(=O)O[C@H](C)[C@H]1[C@H]2/C=C/c1ccc(-c2cccc(F)c2)cn1 [vorapaxar]
inactive: 1 nM -1.52% | 8.33 nM -0.15% | 100 nM -0.3% | 833.33 nM -0.44% | 10000 nM 0.22%

CC[n+]1c(-c2ccccc2)c2cc(N)ccc2c2ccc(N)cc21 [homidium]
inactive: 1 nM 4.78% | 8.33 nM 6.71% | 100 nM 5.98% | 833.33 nM 0.35% | 10000 nM 6.13%

C[Se]C[C@H](N)C(=O)O [Se-methylselenocysteine]
inactive: 1 nM 2.05% | 8.33 nM 1.18% | 100 nM 0.23% | 833.33 nM 0.93% | 10000 nM 1.8%

Nc1ccc2cc3ccc(N)cc3nc2c1 [proflavine-hemisulfate]
inactive: 1 nM -1.46% | 8.33 nM -2.57% | 100 nM -0.42% | 833.33 nM 1.94% | 10000 nM -8.75%

Oc1ccc2ccccc2c1Cc1c(O)ccc2ccccc12
inactive: 1 nM 2.61% | 8.33 nM -1.04% | 100 nM 2.9% | 833.33 nM -1.96% | 10000 nM 5.77%

CCCSc1ccc2[nH]c(NC(=O)OC)nc2c1 [albendazole]
inactive: 1 nM 3.38% | 8.33 nM -0.38% | 100 nM -0.24% | 833.33 nM -0.32% | 10000 nM 2.97%

COC(=O)/C=C/c1cccc(N(Cc2ccc(-c3ccc(N(C)C)cc3)cc2)C(=O)C2CCCCC2)c1 [fexaramine]
inactive: 1 nM -0.19% | 8.33 nM 0.37% | 100 nM -0.24% | 833.33 nM 2.29% | 10000 nM 1.78%

O=C(O)c1cc2occc2[nH]1
inactive: 1 nM -2.55% | 8.33 nM -2.94% | 100 nM -2.08% | 833.33 nM -2.97% | 10000 nM -2.87%

CNC(=O)c1c(I)c(C(=O)NCC(=O)Nc2c(I)c(C(=O)O)c(I)c(C(=O)NCCO)c2I)c(I)c(N(C)C(C)=O)c1I [ioxaglic-acid]
inactive: 1 nM 1.6% | 8.33 nM 1.46% | 100 nM 1.47% | 833.33 nM 0.75% | 10000 nM 0.41%

COc1cc(N2CCC(N3CCN(C)CC3)CC2)ccc1Nc1ncc(Cl)c(Nc2ccccc2S(=O)(=O)C(C)C)n1
inactive: 1 nM -0.23% | 8.33 nM -4.02% | 100 nM -0.56% | 833.33 nM -0.6% | 10000 nM -15.5%

Cc1cc(C)c(S(=O)(=O)Nc2cccc(C(F)(F)F)c2)c(C)c1
inactive: 1 nM -1.28% | 8.33 nM 1.26% | 100 nM 1.15% | 833.33 nM 1.42% | 10000 nM 2.48%

CC(C)(C)NCC(O)c1cc(Cl)c(N)c(Cl)c1 (stereo not given) [clenbuterol]
inactive: 1 nM -0.45% | 8.33 nM -0.13% | 100 nM 1.96% | 833.33 nM -0.35% | 10000 nM -2.77%

CN/C(=N\S(=O)(=O)c1ccc(Cl)cc1)N1C[C@H](c2ccccc2)C(c2ccc(Cl)cc2)=N1 (racemic)
inactive: 1 nM -2.29% | 8.33 nM -0.66% | 100 nM -0.25% | 833.33 nM 1.24% | 10000 nM -3.73%

Cn1cc(C(=O)c2cccc3ccccc23)cc1C(=O)O [napirimus]
inactive: 1 nM -0.4% | 8.33 nM -1.83% | 100 nM 0.36% | 833.33 nM -1.9% | 10000 nM 1.11%

C[C@@H]1C[C@H]2[C@@H]3CCC4=CC(=O)C=C[C@]4(C)[C@@]3(F)[C@@H](O)C[C@]2(C)[C@@]1(O)C(=O)COP(=O)(O)O
inactive: 1 nM -1.27% | 8.33 nM 0.18% | 100 nM -1.45% | 833.33 nM -3.81% | 10000 nM 0.77%

Cc1cccc(C)c1NC(=O)CN1CCCCCC1 [pincainide]
inactive: 1 nM -3.17% | 8.33 nM -5.99% | 100 nM -2.63% | 833.33 nM -1.95% | 10000 nM 0.04%

COc1ccccc1CC(=N)N1C[C@@H]2C(=O)CCC(c3ccccc3)(c3ccccc3)[C@@H]2C1
inactive: 1 nM -0.54% | 8.33 nM 2.21% | 100 nM 1.93% | 833.33 nM 3.76% | 10000 nM -2.17%

O=C(Nc1ccc(Oc2ccc(Cl)cn2)c(Cl)c1)c1ccccn1
inactive: 1 nM 0.81% | 8.33 nM -0.54% | 100 nM 1.75% | 833.33 nM -3.64% | 10000 nM 0.26%

Clc1ccccc1C(c1ccccc1)(c1ccccc1)n1ccnc1 [clotrimazole]
inactive: 1 nM -0.06% | 8.33 nM -0.06% | 100 nM -0.28% | 833.33 nM 0.61% | 10000 nM 2.73%

CC/C(=C(\c1ccccc1)c1ccc(OCCN(C)C)cc1)c1ccccc1 [tamoxifen]
inactive: 1 nM -0.39% | 8.33 nM 1.81% | 100 nM 0.36% | 833.33 nM 0.06% | 10000 nM 11.2%

CC1(CN)Cc2ccccc2C1
inactive: 1 nM 4.53% | 8.33 nM -3.63% | 100 nM -3.31% | 833.33 nM 1.99% | 10000 nM -3.29%

OC(c1ccccc1)C1CCN(CCc2ccccc2)CC1 (stereo not given)
inactive: 1 nM -0.21% | 8.33 nM 1.17% | 100 nM -0.64% | 833.33 nM -0.54% | 10000 nM 0.25%

NC(=O)Nc1sc(-c2ccc(F)cc2)cc1C(N)=O
inactive: 1 nM 1.14% | 8.33 nM -0.06% | 100 nM -0.35% | 833.33 nM -3.05% | 10000 nM -0.22%

CC(Cc1ccc(O)cc1)NCC(O)c1cc(O)cc(O)c1 (stereo not given) [fenoterol]
inactive: 1 nM 2.01% | 8.33 nM 0.82% | 100 nM 2.19% | 833.33 nM 2.52% | 10000 nM 0.86%

O=C(O)C[C@H]1CC[C@H](c2ccc(NC(=O)c3nnc(Nc4ccc(F)c(F)c4)o3)cc2)CC1
inactive: 1 nM -0.14% | 8.33 nM -0.74% | 100 nM 0.13% | 833.33 nM -2.59% | 10000 nM -0.04%

CCNC(=O)CCC/C=C\C[C@@H]1[C@@H](/C=C/[C@@H](O)CCc2ccccc2)[C@H](O)C[C@@H]1O [bimatoprost]
inactive: 1 nM -2.31% | 8.33 nM -0.42% | 100 nM -0.15% | 833.33 nM -0.88% | 10000 nM 3.04%

O=C(NCCNCC(O)COc1ccc(O)cc1)N1CCOCC1 (stereo not given) [xamoterol]
inactive: 1 nM -2.07% | 8.33 nM -0.88% | 100 nM -0.13% | 833.33 nM 0.01% | 10000 nM 3.26%

Cc1ccccc1-c1cc(N2CCN(C)CC2)ncc1N(C)C(=O)C(C)(C)c1cc(C(F)(F)F)cc(C(F)(F)F)c1 [netupitant]
inactive: 1 nM 0.76% | 8.33 nM 0.01% | 100 nM -1.38% | 833.33 nM -1.26% | 10000 nM 8.28%

C[C@H](NC(=O)C(C)(C)Oc1ccc(C(F)(F)F)cn1)[C@@H](Cc1ccc(Cl)cc1)c1cccc(C#N)c1 [taranabant]
inactive: 1 nM -0.8% | 8.33 nM 0.33% | 100 nM -2.11% | 833.33 nM 1.39% | 10000 nM -5.97%
